Compound activity as filed in PubChem.
Shown are actives, neighbours in structure and some others; about 10% of the full set was active somewhere.
BAZ2B block: BAZ2B (human) inhibition; 360,000 compounds, 4.4% hits; Potency, µM (doses to about 114 µM), inactives show at the highest dose activity change, negative = inhibition, usual class: inhibitors; Q9UIF8; AID 504333; AlphaScreen BAZ2B-H3K14Ac peptide displacement; also: % is scaled to controls: 0 for no effect and ±100 for the full control effect; nearly all actives have a fitted effect of over 60% in size
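AlphaScreen displacement: compounds (up to 110uM) incubated 30 min at room temperature with a preformed 50 nM BAZ2B/50 nM biotinylated H3K14Ac peptide complex in PBS pH 7.4 with Tween-20. Donor and acceptor beads at 10 ug/mL final added, 20 min light-protected before reading.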
HP1b binding inh: blocks HP1-beta chromodomain binding to methylated histone tails | P83916 | AlphaScreen HP1-beta / biotin-H3K9me3 peptide binding | Potency, µM (top dose mostly 114 µM), for the others: at the highest dose activity change, negative = inhibition, usual class: inhibitors | 390,000 compounds, 0.56% hits | AID 540317; also: nearly all actives have a fitted effect of over 70% in size
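Compound inhibition of the preformed complex between 50 nM HP1-beta and 50 nM biotinylated H3K9me3 peptide was read by AlphaScreen. Buffer was PBS pH 7.4 with 0.01% Tween-20. Incubations ran 30 min at room temperature, with 10 ug/mL donor/acceptor beads.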
G9a block: G9a (human) methyltransferase inhibition; Potency, µM (series often up to 102 µM), for the others: at the top dose activity, negative = inhibition, usual class: inhibitors; AID 504332; Q96KQ7; G9a H3K9 monomethylation, AlphaScreen, 2 h; 350,000 compounds, 8.8% hits; also: % is scaled to controls: 0 for no effect and ±100 for the full control effect; nearly all actives have a fitted effect of over 75% in size
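Quantitative HTS format: methyltransferase activity on a biotin-tagged H3K9 peptide is measured by AlphaScreen, using a rabbit anti-monomethyl-H3K9 antibody with streptavidin donor and anti-IgG acceptor beads. Final levels are 20 nM enzyme, 500 nM peptide, 20 uM SAM; 2 h RT.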
JMJD2A Tudor: blocks the human JMJD2A Tudor domain. O75164. AlphaScreen JMJD2A-Tudor / H3K4me3 peptide binding. Potency, µM (titrated, usually from 114 µM), without a hit: at the highest dose activity change, negative = inhibition, hits mostly inhibitors. 390,000 compounds, 4.4% hits. AID 504339; also: % is scaled to controls: 0 for no effect and ±100 for the full control effect; nearly all actives have a fitted effect of over 50% in size
L3MBTL1 inh: L3MBTL1 (human) inhibition. Q9Y468. AlphaScreen L3MBTL1–H3K9me1 peptide binding. Potency, µM (doses to about 57.1 µM), for the others: at the top dose activity, negative = inhibition, usual class: inhibitors. 230,000 compounds, 0.66% hits. AID 485360; also: % is scaled to controls: 0 for no effect and ±100 for the full control effect; nearly all actives have a fitted effect of over 60% in size
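Displacement of a biotinylated histone H3(1-15) peptide monomethylated at Lys9 (75 nM) from L3MBTL1 (50 nM) was measured by AlphaScreen after a 30 min room-temperature compound incubation; cefsulodin titration served as intraplate control.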
GLS inhibitor: blocks human kidney-isoform glutaminase activity; Potency, µM (titrated, usually from 45.5 µM), without a hit: top-dose activity change, negative = inhibition, hits mostly inhibitors; GLS enzymatic activity, qHTS titration; 410,000 compounds, 0.21% hits; O94925; also: % is scaled to controls: 0 for no effect and ±100 for the full control effect
Target sequence (O94925 whole entry, looked up, canonical isoform): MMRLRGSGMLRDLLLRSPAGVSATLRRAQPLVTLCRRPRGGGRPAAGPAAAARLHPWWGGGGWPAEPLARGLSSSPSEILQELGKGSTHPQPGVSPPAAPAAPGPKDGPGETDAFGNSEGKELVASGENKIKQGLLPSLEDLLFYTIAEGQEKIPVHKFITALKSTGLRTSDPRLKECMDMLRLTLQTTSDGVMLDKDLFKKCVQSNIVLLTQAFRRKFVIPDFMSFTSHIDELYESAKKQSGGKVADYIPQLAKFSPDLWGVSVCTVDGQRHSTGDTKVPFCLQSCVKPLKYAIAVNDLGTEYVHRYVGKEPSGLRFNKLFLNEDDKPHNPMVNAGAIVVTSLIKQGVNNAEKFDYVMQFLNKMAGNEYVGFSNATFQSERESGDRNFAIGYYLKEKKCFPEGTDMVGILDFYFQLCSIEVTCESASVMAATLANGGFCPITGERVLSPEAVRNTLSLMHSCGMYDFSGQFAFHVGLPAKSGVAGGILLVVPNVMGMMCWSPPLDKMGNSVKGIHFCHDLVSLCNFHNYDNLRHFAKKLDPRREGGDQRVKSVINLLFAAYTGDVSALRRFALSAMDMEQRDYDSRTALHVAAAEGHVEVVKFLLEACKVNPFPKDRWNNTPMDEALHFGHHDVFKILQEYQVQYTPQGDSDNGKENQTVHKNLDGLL
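Glutamate formation by hKGA was monitored fluorometrically using coupled glutamate oxidase, HRP and Amplex Red. Substrate was added as 1 mM L-glutamine solution; incubation was 30 min at RT after an initial read.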
The depositor's hits bear a star; ? = inconclusive; nt = not tested or not shown; [ ] = remark or other dose. Calls follow the shape of the dose curve; as a rule, active = well fitted curve in the direction sought with a large enough effect; inconclusive = small, poorly fitted or top-dose-only effect, or another doubt; inactive = no such curve, though single readings can be large; an effect the other way counts as inactive or inconclusive. Potency is read from the fitted curve at half-maximal effect.

SMILES	BAZ2B block	HP1b binding inh	G9a block	JMJD2A Tudor	L3MBTL1 inh	GLS inhibitor
CC(=O)Nc1ccc(NC(=O)CSc2nc(N)c(NC(=O)c3ccco3)c(=O)[nH]2)cc1	50µM*	14%	-5%[12.7 µM]	-15%	nt	-5%
COc1ccc(C(=O)CN2C(=O)c3ccccc3S2(=O)=O)cc1Br	-18%	-2%	50µM*	-29%	nt	-3%
CCN(CC)c1ccc(/C=C(\C#N)C(N)=S)cc1	13µM*	?	20µM*	-10%[11.4 µM]	?	24%
CCN(CC)CCCC(C)Nc1cc(/C=C/c2ccccc2Cl)nc2cc(Cl)ccc12 (stereo not given)	nt	nt	-16%[12.7 µM]	nt	nt	6%
CCC1CN(C(=O)Nc2cc(Cl)c(OC)cc2OC)c2ccccc2O1 (stereo not given)	-2%	11%	-12%[59 µM]	-24%	nt	4%
Cc1ccc(NS(=O)(=O)c2ccc3[nH]c4c(c3c2)CCCC4)cc1N(C)C	32µM*	?	?	35µM*	nt	24%
Cc1cc(S(=O)(=O)N(C)CCc2ccccc2)ccc1-n1cnnn1	0%	26%	4%	6%	-9%	-1%
O=C(CC1OC(=O)c2ccccc21)Nc1cc(S(=O)(=O)N2CCOCC2)ccc1OCC(F)(F)F (stereo not given)	-1%	18%	13µM*	-10%	-12%	12%
Cc1c(NS(=O)(=O)c2ccc(N3CCN(C)CC3)c([N+](=O)[O-])c2)c(=O)n(-c2ccccc2)n1C	-23%	10%	?	-16%	-3%	?
CC(C)(NO)/C(=N/O)c1ccc(Br)cc1	?	1%	32µM*	28µM*	2%	20%
O=C(ONC1=NCCCCC1)c1cccc([N+](=O)[O-])c1	3%	0%	4%	-5%	2%	22µM*
Oc1ccc(/C=N/Nc2ncc(Br)cn2)c(O)c1	14µM*	15%	49%[59 µM]	?	?	24%
COc1ccc(C(=O)CC(=O)C(=O)Nc2ccccc2)cc1	71µM*	50%	-1%	-14%	nt	13%
S=c1[nH]nc(CSc2nc3ccccc3s2)o1	?	3%	1.6µM*	45µM*	2%	34%
Cn1c(/N=C/c2ccccc2[N+](=O)[O-])nc2ccccc21	8%	32%	79µM*	-9%	-2%	20%
O=C(O)c1ccc(COc2ccccc2/C=C2/NC(=O)N(c3cccc(Cl)c3)C2=O)cc1	79µM*	?	-15%[59 µM]	?	-6%	14%
O=C(NC1CCCCCC1)c1ccc2c(c1)sc1nc(-c3ccc(F)cc3)cn12	-25%	34%	-19%[59 µM]	-8%	nt	-15%
CC1(C)CCCN(C(=O)c2ccc3c(c2NCCO)C(=O)c2ccccc2C3=O)C1	14µM*	-79%	35µM*	40µM*	35µM*	-10%
CCN(CC)C(=O)Cn1c(=O)n(CCCCCC(=O)NCc2ccccc2Cl)c(=O)c2sccc21	3%	16%	-21%[59 µM]	-3%	nt	-10%
COc1ccc(CCNC(=O)c2ccc(CN3CCC(Cc4ccccc4)CC3)cc2)cc1OC	-1%	18%	-10%[59 µM]	-19%	-3%	5%
Cc1cccc(N(C)C(=O)Cc2c(C(=O)O)[nH]c3ccccc23)c1	-3%	33%	1%[59 µM]	-16%	nt	-1%
COCCn1c(SCC(=O)N2CCCCC2)nc2ccccc2c1=O	-34%	23%	?	-12%	2%	-3%
Cc1cccc(/C=N/N2CCN(c3ccccc3)CC2)c1	?	-19%	-19%[59 µM]	?	-10%	17%
Cc1nc(C(Cl)(Cl)Cl)nc2[nH]ccc(=O)c12	-30%	-10%	-8%	11µM*	-5%	?
Cc1ccc(OC(=O)c2cc(-c3ccccc3)nc3ccc(C)cc23)cc1	18%	73%	46%[59 µM]	41%	nt	-14%
SMILES	BAZ2B block	HP1b binding inh	G9a block	JMJD2A Tudor	L3MBTL1 inh	GLS inhibitor
COc1cccc(C(=O)Nc2sc3c(c2C(=O)O)CCCC3)c1	-17%	3%	3%	-16%	nt	-10%
Cc1ccc(N2CCN(c3ccc(NC(=O)CCC(=O)O)cc3)CC2)cc1	3%	9%	?	-16%	-5%	21%
CCCC(=O)Nc1nnc2n1CCS2	-11%	-2%[57 µM]	?	79µM*	nt	-11%
Cn1c(N)c(N=O)c(=O)n(C)c1=O	-15%	33%	50µM*	-11%	-8%	15%
O=C(O)CCCN1C(=O)/C(=C\c2ccccc2OCc2ccccc2)SC1=S	50µM*	?	40µM*	56µM*	nt	31%
O=S(=O)(CCc1ccccc1)N1CCOCC1	-2%	16%	5%	-3%	2%	3%
Cc1cccc(N(C)C(=O)c2cc3c(=O)oc4ccc(C)cc4c3s2)c1	-3%	31%	-46%[59 µM]	-11%	nt	2%
COc1ccc(CCNC(=O)CN(C2CCCCC2)S(C)(=O)=O)cc1OC	45%	19%	32µM*	-30%	-4%	-3%
CCN1CCN(c2cc(C)c3cc(NC(=S)NCc4cccs4)ccc3n2)CC1	-37%	-5%[57 µM]	45µM*	?	nt	39%
O=c1c(-c2nc3ccccc3s2)cccn1Cc1ccc(Cl)cc1	30%	58%	90%	17%	9%	-3%
O=C(/C=C/c1ccco1)c1ccc(NC(=O)C23CC4CC(CC(C4)C2)C3)cc1	35µM*	?	4.5µM*	?	22µM*	-7%
O=C(O)c1ccc(CN2C(=O)c3cccc4c([N+](=O)[O-])ccc(c34)C2=O)cc1	50µM*	5%	45µM*	?	nt	-3%
Cc1ccc2c(c1)c1c(c(=O)n(-c3cccc(Cl)c3)c(=O)n1CC(=O)N1CCCC1)n2C	-5%	12%	-4%[59 µM]	-16%	nt	0%
CCOC(=O)c1cnc(N2CCN(c3ccc(OC)cc3)CC2)c2ccccc12	?	1%[57 µM]	14µM*	?	nt	2%
COc1ccccc1/C=C\C=N\n1c(-c2ccc(Cl)cc2Cl)n[nH]c1=S	?	?	6.3µM*	?	-5%	-13%
Cc1ccc(NC(=O)Cn2c(CCC(=O)O)ccc2-c2cccs2)cc1Cl	?	14%	45µM*	?	nt	12%
c1cc2c3c(cccc3c1)NC1(CCCCCC1)N2	-35%	-2%	4.5µM*	-9%[57.1 µM]	-4%	1%
O=C(CS(=O)(=O)c1ccccc1)N(CCCN1CCOCC1)c1nc2c(F)cccc2s1	-23%	30%	?	-14%	0%	-2%
COc1cccc(CCc2ccccc2OCC(CN(C)C)OC(=O)CCC(=O)O)c1 (stereo not given)	nt	nt	-2%[12.7 µM]	nt	nt	16%
Clc1cccc(CSc2nnc(-c3cccnc3)n2Cc2ccco2)c1	6%	9%	?	-19%	-8%	-2%
Cc1ncc(COCc2ccccc2)c(CO)c1OCc1ccccc1	nt	41%	nt	-2%	nt	1%
